Reference: PubChem BioAssay AID686979 (National Center for Advancing Translational Sciences (NCATS), 2013)
Values joined by “and” are separate entries in the source; they are usually repeats but may differ in a detail not shown here. Equal values may be shown once. In all, about 420,000 compounds went through this assay and about 50,000 (12%) were called active. Where a call stands in place of a potency, no number is given. Inconclusive results (about 26%) are left out. Calls follow the shape of the dose curve; as a rule, active = well fitted inhibition curve with a large enough effect; inconclusive = small, poorly fitted or top-dose-only effect; inactive = flat fitted curve, though single readings scatter. The sample as a whole holds a higher share of actives than the screen did.

assay: qHTS for Inhibitors of human tyrosyl-DNA phosphodiesterase 1 (TDP1): qHTS in cells in presence of CPT; settings: chicken DT40 Tdp1-/-;hTDP1 cells + 20 nM CPT, ATP luminescence, 48 h; series mostly up to 46.2 µM; also: nearly all actives have a fitted effect of over 55% in size
How it was run: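 Chicken DT40 Tdp1-/- cells stably complemented with human TDP1 were seeded at 400 cells/well in medium containing 20 nM camptothecin, exposed to pin-transferred compounds, and grown at 37 °C for at least 48 hr. Viability was read as ATP luminescence.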
Potency is read from the fitted curve at half-maximal effect.

Structure (SMILES) | Potency
O=C(N/N=C/c1c[nH]c2ccccc12)c1ccccc1O | inactive
O=c1c2ccccc2nnn1CSc1nnnn1-c1ccccc1 | inactive
CCC(C)N(C(=O)CSc1ncnc2c1cnn2-c1ccccc1)C1CCS(=O)(=O)C1 (stereo not drawn) | inactive
CN(Cc1ccco1)c1cc(-c2ccccc2C(F)(F)F)ncn1 | inactive
N#Cc1c(NC(=O)C2CCCO2)sc2c1CCCCC2 (stereo not drawn) | inactive
CC(C(=O)O)c1ccc(C2CCCCC2)c2ccccc12 (stereo not drawn) | inactive
CCN(CC)CC(=O)c1c[nH]c2ccc(OC)cc12 | inactive
Cc1ccccc1-c1nc2cc(NC(=O)c3cccc(OCCC(C)C)c3)ccc2o1 | 23.1 µM (active)
CCCC(=O)Nc1nc2ccc(NC(=O)c3cccnc3)cc2s1 | 9.2 µM (active)
Cc1nonc1NC(=O)c1oc2ccccc2c1C | inactive
CCCCC(c1nnnn1CS(=O)(=O)c1ccc(C)cc1)N1CCC(C(N)=O)CC1 (stereo not drawn) | inactive
CCOCCCN1C(=O)C2C(C(=O)Nc3ccc(OCC)cc3)C3C=CC2(O3)C1C(=O)NC1CCCCC1 (stereo not drawn) | inactive
O=C(C(=O)N1CCN(c2ccccc2)CC1)c1ccc2c(c1)OCO2 | inactive
COc1cc(OC)cc(C(=O)NCC(=O)OCc2csc(-c3ccccc3)n2)c1 | 16.4 µM (active)
Cc1ccc(N/C(N)=N/c2nc(C(F)(F)F)cc(C(F)(F)F)n2)cc1 | inactive
CCc1ccc2oc(-c3ccc(NC(=O)c4cc5ccccc5o4)cc3)nc2c1 | inactive
COc1ccc(Cl)cc1C=CC=Nc1ccc(S(N)(=O)=O)cc1 | 18.4 µM (active)
COc1ccc(S(=O)(=O)N(C)C[C@@H]2Oc3ccc(NS(=O)(=O)c4cn(C)cn4)cc3C(=O)N([C@@H](C)CO)C[C@@H]2C)cc1 | inactive
CCOC(=O)c1[nH]c(C)c(CCC(=O)NCc2ccccc2C)c1C | inactive
CC(=O)NC1=NN(C(C)=O)C(C)(c2ccc(Cl)s2)S1 (stereo not drawn) | 6.51 µM (active)
CC(=O)Nc1ccc(NC(=O)COc2ccc(-c3ccccc3)cc2)cc1 | inactive
COc1cccc(CNC(=O)CCC2CCCN(C(=O)c3cc(C)[nH]n3)C2)c1 (stereo not drawn) | inactive
O=S1(=O)C=C(SCCN2CCCC2)c2ccccc21 | inactive
Cc1oc2cc(Br)c(O)c(Br)c2c1C(=O)c1ccccc1 | inactive
CC(C)(C)CC(C)(C)NCC(O)COCCOc1ccc(Br)cc1 (stereo not drawn) | 5.17 µM (active)

Structure (SMILES) | Potency
CCCCNc1ccc(-c2nc(-c3ccncc3)no2)cc1[N+](=O)[O-] | inactive
CCCCNC(=O)CSc1nc2n[nH]c(C)c2c(=N)n1-c1cccc(Cl)c1C | 16.4 µM (active) and 11.6 µM (active)
CC(=O)c1ccc(OC(=O)N2CCOCC2)cc1 | inactive
O=C(c1cc2ccccc2s1)N1CCN(c2ccccn2)CC1 | inactive
O=C(NCc1ccncc1)c1ccc(NS(=O)(=O)c2cccc([N+](=O)[O-])c2)cc1 | inactive
CCOC(=O)C1=C(C)c2ccccc2OC1C(=O)OCC (stereo not drawn) | inactive
CCN(CCCNC(=O)c1cc(Nc2ccc(OC)cc2)nc2ccccc12)c1cccc(C)c1 | 20.6 µM (active)
O=C(Nc1ccc(Br)cn1)c1ccc([N+](=O)[O-])o1 | 2.06 µM (active)
CCCCCn1c(=O)[nH]c2cc(C(=O)NCCCN3CCCCC3C)ccc2c1=O (stereo not drawn) | inactive
CCOC(=O)c1ccc(NC(=O)c2csc3c2CCCCC3)cc1 | 25.9 µM (active)
Cn1c(=O)[nH]c2c(c(C(=O)O)nn2C)c1=O | inactive
COc1ccccc1N1CCN(C(=O)c2cc(=O)c3cc(C)cc(C)c3o2)CC1 | 0.0052 µM (active)
CN(C)Cc1c(C(=O)N/N=C/c2ccccc2OCc2ccc(F)cc2)nnn1-c1nonc1N | inactive
NS(=O)(=O)c1ccc(CCNC(=O)CN2C(=O)c3ccccc3S2(=O)=O)cc1 | inactive
O=S(=O)(c1ccccc1)N1CCc2ccccc21 | inactive
O=C(CCc1nc2sc3c(c2c(=O)[nH]1)CCCC3)NCC(=O)Nc1ccccc1Br | inactive
CCCn1c(N)c(C(=O)CSc2nnc3n2CCCCC3)c(=O)[nH]c1=O | inactive
O=C(CNS(=O)(=O)c1ccc(Br)s1)N1CCN(C(=O)c2ccco2)CC1 | inactive
COc1ccc(/C=N/NC(=O)c2ccncc2)cc1CN1CCCc2ccccc21 | inactive
COCCn1c(=O)[nH]c(=O)c2cc(C(=O)c3cc(OC)ccc3O)cnc21 | inactive
CC(C)NC(=O)N1Cc2cc(C(=O)NCC(F)(F)F)nc(-c3cccc(-c4cc5ccccc5o4)c3)c2[C@@H]1CCO | 18.4 µM (active)
CC1Cc2ccccc2N1S(=O)(=O)c1cccc(C(=O)OCC(=O)N2CCOCC2)c1 (stereo not drawn) | inactive
CCN(CC)c1nc(-c2ccccc2)cc(C(F)(F)F)c1C#N | inactive
CC(=O)Nc1ccc(Sc2ccccc2C(=O)N2CCCC2)cn1 | inactive
CCOC(=O)C1CCCN(C(=O)c2cncc(Br)c2)C1 (stereo not drawn) | inactive

Structure (SMILES) | Potency
COCCNc1ncnc2c1ncn2[C@H]1CN(Cc2ccc(OC)cc2)C[C@@H](CO)O1 | inactive
O=C(CN(C(=O)CCC(=O)Nc1nccs1)c1ccc(F)cc1)NCc1ccc2c(c1)OCO2 | inactive
COc1ccc(S(=O)(=O)N2CCN(c3ccc(F)cc3)CC2)cc1-c1noc(C)n1 | inactive
CN(c1ccccc1)S(=O)(=O)c1ccc2[nH]c(=O)[nH]c2c1 | inactive
O=C(O)CCn1cc(/C=C/C(=O)c2ccc(Cl)cc2)c(-c2cccc(Br)c2)n1 | 20.6 µM (active)
CCOC(=O)C1=C(O)CSC1=Nc1cccc(Cl)c1 | inactive
COCC(=O)N=Nc1c(O)[nH]c2ccccc12 | inactive
CC(C)(C)CC(=O)Nc1nc(C(N)Cc2ccc(C(F)(F)F)cc2)cs1 (stereo not drawn) | 23.1 µM (active)
S=c1[nH]nc(-c2cccs2)n1/N=C/c1cccs1 | inactive
COc1ccccc1/C=C/C(=O)OCC(=O)NC1CCCCCC1 | inactive
CC1(C)NC(=O)N(CC(=O)Nc2ccc(-c3ccccc3)cc2)C1=O | inactive
Cc1cc(C(=O)N/N=C/c2ccccn2)c2ccccc2n1 | inactive
COc1ccc(-c2nc(N)sc2C2(O)C(=O)Nc3c(Br)cc(F)cc32)cc1OC (stereo not drawn) | inactive
O=C(CSc1nnc(-c2ccco2)n1Cc1ccccc1)NC(=O)NCc1ccco1 | inactive
Cc1ccccc1OCC(=O)N(Cc1cccc(F)c1)C1CCS(=O)(=O)C1 (stereo not drawn) | inactive
COc1ccc(S(=O)(=O)N2CCOC2CNC(=O)C(=O)NCc2ccncc2)cc1OC (stereo not drawn) | inactive
Nc1ncnc2c1ncn2[C@@H]1O[C@H](CNC(=O)[C@H](N)Cc2cccnc2)[C@@H](O)[C@H]1O | inactive
Cc1nnc(SC(C)C(=O)c2c[nH]c3ccccc23)n1C1CC1 (stereo not drawn) | inactive
Cc1ccc(OCC(=O)Nc2ccc(N3CCN(C(=O)c4ccco4)CC3)cc2)c(C)c1 | 16.4 µM (active)
O=C1NNC(c2ccccc2)=N/C1=C\c1ccc(Cl)cc1 | inactive
CC(Nc1nc(N2CCCC2)nc2ccccc12)c1ccccc1 (stereo not drawn) | 23.1 µM (active)
CC(=O)NCCc1nc2cc(NC(=O)c3ccccc3)ccc2n1C | inactive
CCNC(=O)c1cc2n(n1)CCCN(Cc1ccc(C)cc1)C2=O | inactive
